Compound activity as filed in PubChem BioAssay.
This excerpt belongs to a sample that is enriched for hits.
HT1080NT lethal: kills 2HG-producing HT-1080-NT fibrosarcoma cells; HT-1080-NT fibrosarcoma viability, CellTiter-Glo ATP luminescence, 48 h; Potency, µM (highest dose often 46.1 µM), for the others: at the top dose activity, negative = less viability, usual class: cytotoxic; 1.6% of 360,000 active;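 also: NT is the 2HG producing partner of a matched IDH1 knockdown line; potency is read from the fitted curve at half-maximal effect; 0% = DMSO-treated cells and -100% = media-only wells without cells; nearly all actives have a fitted effect of over 55% in size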
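Compounds were tested in concentration-response format on HT-1080-NT cells for 48 hours at 37 degrees C. Cell viability came from CellTiter-Glo luminescence; curves were classified by r2, response magnitude and activity.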
TDP1 cell CPT: growth inhibition of DT40 Tdp1-/-;hTDP1 cells with camptothecin (screen for TDP1 inhibitors); chicken DT40 Tdp1-/-;hTDP1 cells + 20 nM CPT, ATP luminescence, 48 h; AID 686979; 12% of 420,000 active; Potency, µM (titrated, usually from 46.2 µM), inactives show at the top dose activity change, negative = growth inhibition, most hits filed as inhibitors; also: potency is read from the fitted curve at half-maximal effect; nearly all actives have a fitted effect of over 55% in size
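Cell growth measured by CellTiter-Glo luminescence after a minimum 48 h, 37 C compound exposure with 20 nM CPT in Tdp1-knockout DT40 cells stably expressing hTDP1, seeded 400/well; qHTS titration format.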
DT40 TDP1 no CPT: qHTS for Inhibitors of human tyrosyl-DNA phosphodiesterase 1 (TDP1): qHTS in cells in absence of CPT; DT40 Tdp1-/- hTDP1 cells, no CPT, ATP luminescence, 48 h; Potency, µM (series often up to 46.2 µM), without a hit: at the highest dose activity change, negative = growth inhibition, usual class: inhibitors; 15% of 420,000 active; also: potency is read from the fitted curve at half-maximal effect; nearly all actives have a fitted effect of over 55% in size
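No-CPT arm: Tdp1-/-;hTDP1 DT40 cells (400/well) plus compounds, incubated ≥48 hr at 37 °C. Readout CellTiter-Glo luminescence.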
12-LOX inh: ALOX12 (human) lipoxygenase inhibition. P18054. purified 12hLO, xylenol orange hydroperoxide absorbance. Potency, µM (doses to about 108 µM), inactives show top-dose activity change, negative = inhibition, actives largely listed as inhibitors. 1.1% of 580,000 active; also: potency is read from the fitted curve at half-maximal effect
Target sequence (P18054 whole entry, looked up): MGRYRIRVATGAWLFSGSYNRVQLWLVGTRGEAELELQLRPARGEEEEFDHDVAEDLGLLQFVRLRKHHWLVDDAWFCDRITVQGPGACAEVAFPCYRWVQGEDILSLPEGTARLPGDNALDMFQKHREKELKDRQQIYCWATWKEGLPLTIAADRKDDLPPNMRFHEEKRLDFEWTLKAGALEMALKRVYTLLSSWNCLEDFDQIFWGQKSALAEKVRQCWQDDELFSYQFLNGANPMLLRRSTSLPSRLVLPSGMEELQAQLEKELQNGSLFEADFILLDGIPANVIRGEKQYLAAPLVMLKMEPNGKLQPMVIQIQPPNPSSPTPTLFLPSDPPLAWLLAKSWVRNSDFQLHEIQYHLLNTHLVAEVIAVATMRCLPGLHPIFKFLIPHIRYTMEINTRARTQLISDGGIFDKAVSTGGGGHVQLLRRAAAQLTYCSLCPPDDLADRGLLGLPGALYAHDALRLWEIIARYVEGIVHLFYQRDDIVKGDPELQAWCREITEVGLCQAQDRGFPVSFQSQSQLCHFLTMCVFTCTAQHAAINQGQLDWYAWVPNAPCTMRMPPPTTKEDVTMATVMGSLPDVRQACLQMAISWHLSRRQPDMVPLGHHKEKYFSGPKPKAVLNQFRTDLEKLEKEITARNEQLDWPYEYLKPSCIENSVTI
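Purified human 12hLO (150 nM final) in 25 mM Hepes, 0.01% Triton X-100, pH 7.0 was preincubated 15 min at room temperature with compound. Then 40 uM arachidonic acid was added, 30 min. Hydroperoxide was read by Fe-XO absorbance ratio 573/405 nm.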
IL-1B inflam inh: inhibitors of inflammasome signaling (IL-1 beta secretion); AID 743279; THP-1 LPS/ATP IL-1B secretion, AlphaLISA, 16 h; hits give low values; activity change, % at 57.5 µM; 4.7% of 360,000 active; in the data active = activity change below about -50%; inconclusive = mostly about -30% to -49%
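Secreted IL-1B measured by AlphaLISA bead assay after 16 h compound exposure of THP-1 cells; compounds (final up to 57.5 uM) added 1 h before LPS (250 ng/mL) and ATP (1.25 mM) stimulation; lower signal means less secretion.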
HT1080 IDH1KD tx: toxicity to HT-1080 IDH1 knockdown cells (counter line). HT-1080 IDH1 knockdown viability, ATP luminescence, 48 h. Potency, µM (top dose mostly 46.1 µM), for the others: at the highest dose activity, negative = toxicity, actives largely listed as cytotoxic. 2% of 360,000 active. AID 686971;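 also: potency is read from the fitted curve at half-maximal effect; 0% = DMSO wells and -100% = cell-free medium wells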
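In this qHTS, HT-1080 cells depleted of IDH1 are exposed for 48 h at 37 °C to compound titrations. Toxicity is scored from CellTiter-Glo luminescence, with DMSO as full viability and medium alone as none.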
* = called active by the depositor; ? = inconclusive; . = not tested or not shown; [ ] = remark or other dose. Unless noted, calls follow the shape of the dose curve; as a rule, active = well fitted curve in the direction sought with a large enough effect; inconclusive = small, poorly fitted or top-dose-only effect, or another doubt; inactive = no such curve, though single readings can be large; an effect the other way counts as inactive or inconclusive. Unless noted, % is scaled to controls: 0 for no effect and ±100 for the full control effect.

SMILES	HT1080NT lethal	TDP1 cell CPT	DT40 TDP1 no CPT	12-LOX inh	IL-1B inflam inh	HT1080 IDH1KD tx
Cc1cncc(C(=O)N2CCOc3c(O)cc(-c4nc5ccccc5s4)cc3C2)c1	.	.	.	59%	.	.
CCC(C)Cc1c(C)sc2nc(CNc3ccc(F)cc3)[nH]c(=O)c12 (configuration not stated)	.	.	.	-14%	.	.
COc1ccc(NC(=O)Cc2csc(NC(=O)Nc3ccccc3OC)n2)cc1	-23%	26µM*	23µM*	-5%	-25	-25%
C[N+](=O)C1C(=O)Nc2ccccc21 (configuration not stated)	4%	7%	-13%	-13%	.	0%
O=C(NCCN1CCOCC1)c1cnn(-c2ncc3c(n2)-c2ccccc2CC3)c1C1CC1	.	10%[9.04 µM]	23µM*	6%	.	.
S=c1[nH]nc(C2CCCCC2)n1/N=C/c1ccccn1	5%	-3%	1%	18µM*	32	7%
Cc1ccc2nc(-c3ccc(NC(=S)NCC(C)(C)CN(C)C)cc3)sc2c1	0%	6.5µM*	6.5µM*	12%	0	9%
CCCc1cc(=O)oc2cc(C)c(CN3CCCC3)c(O)c12	-2%	?	16µM*	?	39	4%
Cc1cc(C(=O)N2CCCC(C)(C(=O)NS(=O)(=O)C3CC3)C2)nn1C(C)(C)C (configuration not stated)	22%	?	2.9µM*	-21%	26	25%
COc1ccc(C(C)=O)cc1CSC(=N)N	0%	?	-26%	0%	-9	1%
CCOc1ccc(-c2nc(C3CC(=O)N(c4ccc(F)c(Cl)c4)C3)no2)cc1OCC (configuration not stated)	.	.	.	-1%	.	.
CC(=O)N1c2c(cc(Br)cc2S(=O)(=O)NCc2cccnc2)CC1C (configuration not stated)	-4%	1%	-21%	19%	27	-4%
Cc1ccc(NC(c2nnc(-c3ccccc3)o2)c2ccccc2F)c([N+](=O)[O-])c1 (configuration not stated)	.	-23%	23µM*	-9%	.	.
CC(=O)Nc1ccc(NC(=O)c2csc(NC(C)C)n2)cc1	.	.	.	4%	.	.
Cc1ccc(C(=O)N2CCC3(CC2)N(c2ccccc2)C(=O)CS3(=O)=O)cc1F	.	.	.	10%	.	.
O=C(NC1CCCCC1)c1cnn2c(C(F)(F)F)cc(-c3ccco3)nc12	?	23µM*	?	?	-9	?
COCCCNC(=O)c1cc(Cc2ccccc2)sc1N	-1%	?	?	-27%	24	7%
CNc1cccccc1=S	0%	3.3µM*	4.6µM*	?	8	10%
O=C1NCCCCCCN(C(=O)Cc2cccnc2)[C@@H]2C[C@@H](c3nc(-c4cccnc4)no3)C[C@H]12	.	.	.	-7%	.	.
CSc1ccc(CN(C)C(=O)c2cc(S(=O)(=O)NCc3ccccc3)ccc2C)cc1	?	?	21µM*	?	?	?
Cc1cccc(-n2cnc3cc(C(=O)NC4CCCCCC4)ccc32)c1	.	3.3µM*	4.6µM*	-5%	.	.
COc1ccc(S(=O)(=O)N(Cc2ccccc2)c2ccccc2C(=O)O)cc1	-9%	1%	0%	-1%	22	0%
N#Cc1cccc(NC(=O)N[C@H]2[C@H](O)[C@@H](Oc3ccccc3)[C@@H]3OC[C@H]2O3)c1	.	.	.	-4%[176 µM]	.	.
COc1cc(CNCCc2ccccc2)ccc1OCC(N)=O	6%	-17%	-2%	-5%	-7	6%
CNCC/C=C1/c2ccccc2CSc2ccccc21	16µM*	?	?	0%	0	?
SMILES	HT1080NT lethal	TDP1 cell CPT	DT40 TDP1 no CPT	12-LOX inh	IL-1B inflam inh	HT1080 IDH1KD tx
O=C(c1cn(CCOc2ccccc2F)c2ccccc12)C1CCCCC1	.	?	16µM*	-2%	.	.
CCNC(=O)/C=C1\NC(C)(C)Cc2c1ccc1ccccc21	?	?	21µM*	5%	?	-3%[9.24 µM]
O=Nc1c(O)n(Cc2cccc(C(F)(F)F)c2)c2ccccc12	?	10%	-19%	-29%	-246*	?
Cc1cc(C(=O)NCCC(c2ccccc2)c2ccccc2)c(C)o1	-11%	18µM*	?	-26%	-11	-25%
CCc1ccc(N2C(=O)CSC23C(=O)N(Cc2cccc(OC)c2)c2ccccc23)cc1 (configuration not stated)	.	.	.	2%	.	.
O=C1C=C(c2ccccc2Oc2ccccc2)C[C@@H](c2ccc3c(c2)OCO3)C1	-13%	16µM*	?	-3%	-58*	-4%
COc1ccc(NC(=O)CS(=O)c2cccc(C(F)(F)F)c2)cc1 (configuration not stated)	-2%	0%	-1%	-6%	0	7%
COc1ccc(CCNCC(O)COc2cccc(Br)c2)cc1 (configuration not stated)	?	?	?	?	-59*	?
CCCOc1ccc(CN2C[C@@H](CO)[C@H](C(=O)N(C)C)C2)cc1OC	.	.	.	30%	.	.
Cc1cc(CNC(=O)c2cccc3c2C(=O)c2ccc(-c4ccc(F)cc4OCc4ccccc4)cc2S3(=O)=O)c(C(F)(F)F)o1	-10%	?	12µM*	45µM*	17	-14%
C=CC(=O)N1C/C(=C/c2ccc(Cl)cc2)C(=O)/C(=C\c2ccc(Cl)cc2)C1	5.8µM*	0.23µM*	0.41µM*	-27%	-115*	2.9µM*
CCOc1ccc(C(=O)Nc2cccc3ncccc23)cc1	.	.	.	2%	.	.
COc1ccc(/C=C/C(=O)c2ccc(C#N)cc2)cc1F	.	.	.	-1%	.	.
Cc1sc2ncnc(N3CCC(C(=O)Nc4ccc(C#N)cc4)CC3)c2c1C	0%	?	?	?	-2	-1%
CC(C)C(=O)Nc1ccc(C(=O)Nc2ccc(Cl)cn2)cc1	.	.	.	-8%	.	.
S=c1nc2ccccc2c2nc(-c3ccccc3Br)[nH]n12	-12%	2.1µM*	1µM*	-8%	17	-5%
COc1ccc(OC)c(S(=O)(=O)N2CCN(C(=O)NC3CC3)CC2)c1	.	.	.	-5%	.	.
CC1CCCC(=C\c2ccccc2)/C1=N/O (configuration not stated)	-12%	?	?	-27%	0	-14%
COc1ccc(-n2c(=O)c3c(C)c(C)sc3n(CC(=O)NCc3ccc(C)cc3)c2=O)c(OC)c1	.	-5%	-14%	-20%	.	.
